JMJD2A Tudor inh: inhibitors of human JMJD2A Tudor domain. Potency, µM (top dose mostly 114 µM), most hits filed as inhibitors. AlphaScreen JMJD2A-Tudor / H3K4me3 peptide binding. 4.4% of 390,000 active. O75164. AID 504339; note: nearly all actives have a fitted effect of over 50% in size
Target sequence (O75164 whole entry, looked up, the tested form may be a part): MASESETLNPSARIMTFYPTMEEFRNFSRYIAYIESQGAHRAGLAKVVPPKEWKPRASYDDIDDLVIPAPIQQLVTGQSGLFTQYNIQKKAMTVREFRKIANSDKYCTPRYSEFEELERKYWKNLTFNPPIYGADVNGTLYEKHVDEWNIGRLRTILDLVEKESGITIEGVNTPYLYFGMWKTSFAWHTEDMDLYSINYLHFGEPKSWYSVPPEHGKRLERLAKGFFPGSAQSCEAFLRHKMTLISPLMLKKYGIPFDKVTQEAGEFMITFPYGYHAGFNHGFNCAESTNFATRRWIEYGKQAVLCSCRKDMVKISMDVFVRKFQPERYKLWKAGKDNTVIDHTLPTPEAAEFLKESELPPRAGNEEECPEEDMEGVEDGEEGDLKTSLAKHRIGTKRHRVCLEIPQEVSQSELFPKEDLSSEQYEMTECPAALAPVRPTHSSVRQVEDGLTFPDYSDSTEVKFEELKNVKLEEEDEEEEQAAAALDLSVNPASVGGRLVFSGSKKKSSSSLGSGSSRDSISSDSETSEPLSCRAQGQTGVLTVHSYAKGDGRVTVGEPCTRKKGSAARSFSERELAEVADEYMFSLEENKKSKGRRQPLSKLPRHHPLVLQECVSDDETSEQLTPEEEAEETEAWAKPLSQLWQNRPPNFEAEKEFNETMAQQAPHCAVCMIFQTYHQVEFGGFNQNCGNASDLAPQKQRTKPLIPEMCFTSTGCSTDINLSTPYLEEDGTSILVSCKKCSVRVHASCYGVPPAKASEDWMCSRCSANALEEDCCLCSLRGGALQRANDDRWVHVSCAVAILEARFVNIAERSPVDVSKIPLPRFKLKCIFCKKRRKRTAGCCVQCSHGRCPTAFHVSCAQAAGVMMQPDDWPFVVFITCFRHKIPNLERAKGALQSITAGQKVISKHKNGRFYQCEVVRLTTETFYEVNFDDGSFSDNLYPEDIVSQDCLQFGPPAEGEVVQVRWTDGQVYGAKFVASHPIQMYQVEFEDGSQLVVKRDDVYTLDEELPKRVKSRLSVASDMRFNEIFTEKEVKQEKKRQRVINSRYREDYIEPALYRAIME
HP1b binding inh: HP1-beta chromodomain-methylated histone interaction inhibition; 0.56% of 390,000 active; Potency, µM (doses to about 114 µM), usual class: inhibitors; AlphaScreen HP1-beta / biotin-H3K9me3 peptide binding; P83916; note: nearly all actives have a fitted effect of over 70% in size
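HP1-beta protein (50 nM final) preincubated 30 min at room temperature with biotinylated H3(1-18)K9me3 peptide (50 nM) in PBS pH 7.4, 0.01% Tween-20, then compound added for 30 min. AlphaScreen streptavidin donor/nickel chelate acceptor beads (10 ug/mL final), 30 min dark, luminescence read.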
BAZ2B block: blocks human BAZ2B; Q9UIF8; AlphaScreen BAZ2B-H3K14Ac peptide displacement; Potency, µM (top dose mostly 114 µM), hits mostly inhibitors; 4.4% of 360,000 active; note: nearly all actives have a fitted effect of over 60% in size
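Multi-concentration screen (max 110 uM) measuring displacement of acetylated histone H3 peptide from BAZ2B by AlphaScreen, using 50 nM protein, 50 nM peptide and 10 ug/mL streptavidin donor plus Ni-chelate acceptor beads.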
GLS inh: inhibitors of human glutaminase (GLS) | O94925 | GLS enzymatic activity, qHTS titration | Potency, µM (doses to about 45.5 µM), usual class: inhibitors | 0.21% of 410,000 active | AID 624170
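Assay buffer: 45 mM KH2PO4 pH 8.2, 0.02% Tween-20. hKGA acts on L-glutamine (1 mM solution added); product glutamate is reported by an oxidase/peroxidase Amplex Red coupling, with fluorescence taken at baseline and 30 min.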
G9a inh: G9a (human) methyltransferase inhibition; Q96KQ7; G9a H3K9 monomethylation, AlphaScreen, 2 h; Potency, µM (top dose mostly 102 µM), most hits filed as inhibitors; 8.8% of 350,000 active; AID 504332; note: nearly all actives have a fitted effect of over 75% in size
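Methyltransferase reactions run at room temperature for 2 h (20 nM enzyme, 500 nM biotin-H3K9 peptide, 20 uM SAM) after a 15 min compound preincubation; product detected by AlphaScreen beads and anti-H3K9me1 antibody.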
Each line names hits and unclear results; the compound was inactive in the other large screens; ! = not active in a repeat. In the library only some 10% were active in any assay of this set; here they are far more common. Calls come from the whole dose curve; as a rule, active = well fitted curve in the direction sought with a large enough effect; inconclusive = small, poorly fitted or top-dose-only effect, or another doubt; inactive = no such curve, though single readings can be large; an effect the other way counts as inactive or inconclusive.

Oc1cc2c(cc1CN1CCN(c3ccccc3F)CC1)OCO2	JMJD2A Tudor inh 40µM, HP1b binding inh 71µM, BAZ2B block inconclusive, G9a inh 8.9µM
C(=C\c1ccccc1)/CN1CCN(CCOC(c2ccccc2)c2ccccc2)CC1	G9a inh 11µM (no result: JMJD2A Tudor inh, HP1b binding inh, BAZ2B block, GLS inh)
C/C(=N\Nc1ccccc1)c1c(O)n(Cc2ccccc2)c(=O)[nH]c1=O	JMJD2A Tudor inh inconclusive, G9a inh 10µM
Cc1cc(/C=C2\C(=O)NC(=O)N(c3ccc(F)cc3)C2=O)c(C)n1-c1ccc(C(=O)O)cc1	BAZ2B block inconclusive (no result: G9a inh)
CC(=O)O[C@@]12CO[C@@H]1C[C@H](O)[C@@]1(C)C(=O)[C@H](O)C3=C(C)[C@@H](OC(=O)[C@H](O)[C@@H](NC(=O)c4ccccc4)c4ccccc4)C[C@@](O)([C@@H](OC(=O)c4ccccc4)C12)C3(C)C (some centres undefined)	none
CCn1c(O)c(C=NCc2ccccc2)c(=O)[nH]c1=S	G9a inh inconclusive
O=C(Nc1ccccc1)N1Cc2ccccc2-n2nncc2C1	none (no result: BAZ2B block, G9a inh)
CCCCC1C(=O)NC(=S)N(C)C1=O (centres undefined)	JMJD2A Tudor inh 79µM (no result: BAZ2B block, G9a inh)
COC(=O)c1ccc(Cl)c(NC(=O)CN2CCN(Cc3ccccc3)CC2)c1	G9a inh 11µM
CCCC/C(C)=C/[C@@H](NP(=O)(c1ccccc1)c1ccccc1)c1ccccc1	G9a inh 32µM
CCN(CC)Cc1nccn1-c1ccc([N+](=O)[O-])cc1C(=O)c1ccccc1Cl	none (no result: JMJD2A Tudor inh, HP1b binding inh, BAZ2B block, G9a inh)
COc1ccccc1N1CCN(Cc2ccc(Br)s2)CC1	JMJD2A Tudor inh 0.89µM, HP1b binding inh inconclusive, BAZ2B block 50µM
O=C1CCN(Cc2ccc(Cl)cc2)N1	none
C=CCCC1(CC)C(=O)NC(=S)NC1=O	none (no result: BAZ2B block, G9a inh)
CCC1=Nc2cc(C(=O)N3CCC4(CC3)OCCO4)ccc2Sc2ccccc21	none
CCc1ccc(N2C(=O)NC(=O)/C(=C\c3cc(C)n(-c4cc(C(=O)O)cc(C(=O)O)c4)c3C)C2=O)cc1	JMJD2A Tudor inh 50µM, BAZ2B block 71µM, G9a inh 35µM
COc1ccccc1N1CCN(Cc2ccccc2)CC1	JMJD2A Tudor inh 20µM, HP1b binding inh inconclusive, BAZ2B block 35µM
Cc1c(C=C2C(=O)NC(=O)NC2=O)c(=O)n(-c2ccccc2)n1C	JMJD2A Tudor inh inconclusive, G9a inh inconclusive
Cc1nn(Cc2ccccc2)c(C)c1C=C1C(=O)NC(=S)NC1=O	JMJD2A Tudor inh 89µM, G9a inh 8.9µM
CCCCC/C=C\C/C=C\C/C=C\C/C=C\CCCC(=O)NCC(=O)O	G9a inh 12µM! (no result: JMJD2A Tudor inh, HP1b binding inh, BAZ2B block)
Cc1ccccc1-n1c(/C=C/c2c(C)[nH]c3ccccc23)nc2ccccc2c1=O	none
O=C(CN1CCOCC1)c1ccc2cc[nH]c2c1	G9a inh 32µM
COc1ccccc1N1CCN(Cc2cccc(Br)c2)CC1	JMJD2A Tudor inh 13µM, HP1b binding inh inconclusive, BAZ2B block 50µM, G9a inh 11µM
CCOP(=O)(OCC)c1nc(-c2cccc3ccccc23)oc1NCCc1ccc(OC)cc1	none
CN1CCN(Cc2ccc(Br)s2)CC1	JMJD2A Tudor inh 5.6µM, HP1b binding inh inconclusive, BAZ2B block inconclusive, G9a inh 4µM
CC(C)(C)c1cc(OC(=O)Cc2ccccc2)ccc1O	none
Nc1nc(N)c2nc(CNc3ccc(C(=O)NC(CCC(=O)O)C(=O)O)cc3)cnc2n1 (centres undefined)	G9a inh 2.7µM! (no result: JMJD2A Tudor inh, HP1b binding inh)
Fc1ccc(N2CCN(Cc3cc4c(cc3Br)OCO4)CC2)cc1	JMJD2A Tudor inh inconclusive
CC(C)C(=O)NC(Oc1ccccc1Cl)C(Cl)(Cl)Cl (centres undefined)	none
C/C(=N\Nc1ccccc1)c1c(O)n(-c2ccccc2)c(=O)[nH]c1=O	G9a inh 50µM
CN1C(=O)c2ccccc2NC(=O)C1Cc1ccccc1 (centres undefined)	none
Cc1ccc(N2C(=O)NC(=O)/C(=C\c3cc(C)n(-c4cc(C(=O)O)cc(C(=O)O)c4)c3C)C2=O)cc1	JMJD2A Tudor inh 32µM, HP1b binding inh inconclusive, BAZ2B block inconclusive, G9a inh 35µM
C=CC[N+]1(C)CC[C@]23c4c5ccc(O)c4O[C@H]2C(=O)CC[C@@]3(O)[C@H]1C5 (some centres undefined)	JMJD2A Tudor inh inconclusive, HP1b binding inh inconclusive, G9a inh 1.6µM
COc1ccccc1N1CCN(Cc2c(F)cccc2Cl)CC1	BAZ2B block inconclusive, G9a inh inconclusive (no result: GLS inh)
O=C1NC(=O)N(c2ccc3c(c2)OCO3)C(=O)/C1=C/c1cccs1	G9a inh 11µM
Cc1c(C=C2C(=O)N(C)C(=S)N(C)C2=O)c2ccccc2n1CC(=O)NCC1CCCO1 (centres undefined)	BAZ2B block inconclusive, G9a inh 14µM
CN1C(=O)/C(=C\c2ccc(N3CCCCCC3)cc2)C(=O)NC1=S	JMJD2A Tudor inh inconclusive, BAZ2B block inconclusive, G9a inh 28µM
Clc1ccc([C@@H](OCCN2CCCCC2)c2ccccc2)cc1	none (no result: JMJD2A Tudor inh, HP1b binding inh, BAZ2B block)
O=c1c2ccccc2nc(-c2ccc([N+](=O)[O-])cc2)n1-c1ccccc1	none
Cc1cc(C)nc(N/N=C/C2=C(O)CC(c3ccccc3)CC2=O)n1 (centres undefined)	BAZ2B block 22µM (no result: JMJD2A Tudor inh, HP1b binding inh, GLS inh)
CCC(=O)N1CCN(c2cc3c(cc2F)c(=O)c(C(=O)O)cn3CC)CC1	JMJD2A Tudor inh 6.3µM (no result: BAZ2B block, G9a inh)
c1cc2c(cc1CN1CCNCC1)OCO2	none
COc1ccc(O)c(CN2CCCC(C(=O)c3ccccc3SC)C2)c1 (centres undefined)	JMJD2A Tudor inh 56µM, HP1b binding inh inconclusive, BAZ2B block 50µM, GLS inh inconclusive (no result: G9a inh)
CCN(Cc1ccccc1)C(=O)Cn1c(=O)oc2ccccc21	none (no result: BAZ2B block)
CCCCC/C=C\C/C=C\C/C=C\C/C=C\CCCC(=O)NCc1ccoc1	G9a inh 14µM (no result: JMJD2A Tudor inh, HP1b binding inh, BAZ2B block, GLS inh)
CCCCCCCn1c(=O)c(C(=O)Nc2cnccn2)c(O)c2ccccc21	none
O=C(O)c1ccc([N+](=O)[O-])c([N+](=O)[O-])c1	none (no result: BAZ2B block, G9a inh)
CCOP(=O)(OCC)C(NC(=O)c1ccc(Cl)cc1)=C(Cl)Cl	none
Cc1ccc(N2C(=O)NC(=O)/C(=C\c3cc(C)n(-c4ccc(C(=O)O)cc4)c3C)C2=O)cc1	G9a inh inconclusive
CCCCCn1c(=O)c(C(=O)Nc2cnccn2)c(O)c2ccccc21	JMJD2A Tudor inh 45µM (no result: G9a inh)
CNC(=O)OCc1n(C)cc[n+]1C	BAZ2B block inconclusive, G9a inh 6.3µM
COc1ccccc1CC1/C(=N/O)C2CCN1CC2 (centres undefined)	none
CN1C(=O)/C(=C\c2ccc(N3CCCCC3)o2)C(=O)NC1=S	G9a inh 32µM
Cc1ccc(N2C(=O)/C(=C/c3ccc(CN(CCC#N)S(C)(=O)=O)o3)C(=O)NC2=S)cc1C	BAZ2B block 40µM, G9a inh 8.9µM (no result: JMJD2A Tudor inh, HP1b binding inh, GLS inh)
C[C@@H]1CN([C@@H](C)CO)C(=O)CCCn2nncc2CO[C@H]1CN(C)C(=O)Oc1cccc2ccccc12	none (no result: JMJD2A Tudor inh, HP1b binding inh, BAZ2B block, G9a inh)
CN1C(=O)/C(=C/c2ccc(N3CCCCCC3)o2)C(=O)NC1=S	BAZ2B block inconclusive, G9a inh inconclusive
